# Measurements as given in the supplement of paper PMC6555819.
# Tests used:
# Assay in all cases: PBM binding z-score (relative to random genomic background probes); higher = stronger binding; sequences stand for … in GC…GCGATTGACAGCGTAGAATGAAGG
# [1] = system: LXRa:RXRa (NR concentration 270 nM, RXRa partner concentration 90 nM)
# Procedure, shortened: (§1)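 Custom Agilent 4×180K protein-binding microarrays carried double-stranded probes, each with a 34-nt variable region. These regions held direct-repeat seeds, single-nucleotide variants, half-site ablations and random human genomic background sequences. Ligand-free nuclear receptor dimers were incubated on the arrays for 1 h, antibodies against each partner (one per run) detected binding, and scanned fluorescence was regression-normalized. Binding z-scores take the random background probes as reference.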
# [2] = system: LXRa homodimer (NR concentration 270 nM)
# Procedure, shortened: as §1
# [3] = system: LXRb homodimer (NR concentration 270 nM)
# Procedure, shortened: as §1
# [4] = system: PPARa:RXRa (NR concentration 270 nM, RXRa partner concentration 90 nM)
# Procedure, shortened: as §1
# [5] = system: PPARg:RXRa (NR concentration 180 nM, RXRa partner concentration 90 nM)
# Procedure, shortened: as §1
# [6] = system: PPARg:RXRa 270nM:90nM, anti-RXR (NR concentration 270 nM, RXRa partner concentration 90 nM)
# Procedure, shortened: as §1
# [7] = system: PPARg:RXRa 30nM:10nM, anti-RXR (NR concentration 30 nM, RXRa partner concentration 10 nM)
# Procedure, shortened: as §1
# [8] = system: PPARg:RXRa 90nM:30nM, anti-RXR (NR concentration 90 nM, RXRa partner concentration 30 nM)
# Procedure, shortened: as §1
# [9] = system: PPARg:RXRa DBDmut IVT, anti-RXR (DBD mutation: RXRa K156A/R161A, NR concentration 270 nM, RXRa partner concentration 90 nM)
# Procedure, shortened: as §1
# [10] = system: FXR:RXRa (NR concentration 270 nM, RXRa partner concentration 90 nM)
# Procedure, shortened: as §1
Sequence,PBM binding z-score [1],PBM binding z-score [2],PBM binding z-score [3],PBM binding z-score [4],PBM binding z-score [5],PBM binding z-score [6],PBM binding z-score [7],PBM binding z-score [8],PBM binding z-score [9],PBM binding z-score [10]
CGTCCAAGGTCAAGGTCAATGAAAGAGACTCGAA,6,1.82,1.11,6,7.25,6.84,3.28,5.67,3.68,–
CCTACTGGGCCTAAGGTCATTGATTCCAATGCTC,2.93,2.32,0.209,4.53,7.98,8.17,7.15,8.08,1.25,–
TAGCCTAGGTCATGCGGCCCAGTATAGTGTCGGC,3.19,0.125,-0.105,3.52,2.04,2.49,0.144,1.04,1.17,–
ACTTACGGGTCTACGAGGTTATAGCACGCGTATA,–,0.149,0.121,–,0.708,0.426,0.256,0.0516,-0.0713,0.283
CCGAGGAGGTTACGAGGGGGCATTCAGTGCGAAT,–,1.63,–,4.29,2.38,3.52,0.838,2.45,1.54,4.41
TAGCCTAGGTCATACAGGGGCCAGTATAGAAAGC,3.34,0.359,0.751,3.72,2.36,2.35,0.845,1.62,1.94,–
CGAACTAGGTCATCCAGGTCAGTGAATACATTGA,–,1.02,-0.0563,–,7.77,6.49,4.46,6.24,8.34,5.02
CGAACTAGGTCAAAGGACATTGAAAGGCGACGTA,2.7,0.172,-0.137,6.03,10.8,8.84,9.04,10.6,8.06,–
TTGCCAAGGTGAAAGGTCGTTGATGCACGCCTTG,3.11,-0.0355,-0.723,5.16,8.02,7.51,6.32,8.1,1.69,–
TAGCCTAGGTCATTCAGGGGCAAGTATAGAAAGC,–,2.15,1.41,–,2.47,2.67,0.449,1.87,1.93,5.65
CCTACTGGGCCACTAAAGGTCATTGATTCAGTGA,–,8.29,1.27,–,4.06,4.89,2.26,4.15,5.49,3.27
CCTTACGGGTCCCTCCAGGTTATAGCATCGGAGT,-0.148,-0.112,-0.475,-0.0853,-0.172,-0.6,-0.679,-0.697,-1.14,–
TTGCCTAGGTCATTGGGCCAGTATAGTACGCATC,–,0.781,0.088,–,3.36,3.63,1,2.47,2.65,4.6
GCTGCTAGGTCAACTGATGGTCAACTAAAGCTCG,3.47,0.653,0.415,3.72,3.01,3.06,0.746,2.31,4.87,–
ATATGTAGGTTAGGGTCAGTCAGAAAGTAGGGAA,2.82,0.758,1.69,4.61,6.72,5.54,3.24,4.97,6.27,–
CCGAGTAGGTTACTAGGGGGCATTCAGTGCGAAT,–,6.06,–,–,2.37,3.48,1.14,2.93,4.55,2.3
CGTCAAAGTTCAACTGAGGTAACGTAAAGCACGC,–,5.02,2,–,5.04,5.58,2.33,4.11,0.26,7.32
CCTACTGGGCCACGAAAGGCCATTGATTCAGTGA,–,-0.396,-0.835,–,1.34,1.21,-0.199,0.589,5.23,-0.0775
TAGCCTAGGTTATGGGCCAGTATACCACGCGAAC,–,-0.332,-0.441,–,0.643,0.89,-0.0157,0.388,0.121,-0.238
TGAATGAGGTTAAATATCAGGGAACGTGGCGTCG,2.5,-0.0698,0.686,3.72,2.51,3.17,1.45,2.46,2.43,–
CCGAGAAGGTTACGAGGGGGCATTCAGTGCGAAT,–,1.76,–,–,1.9,2.99,0.996,1.72,1.32,4.03
AGAATGAGGTTACCAAAGGTCAGGGAAACGCTTG,–,8.17,0.893,–,5.51,5.63,3.27,4.99,4.16,6.02
CAAACTAGGTCACCGAAAGGTCAAAGTCCGCATG,–,7.45,2.39,–,–,8.22,6.51,8.62,8.72,7.31
TCTAGTTGGTCACGGAGGACACACACGACGGGTA,–,0.465,0.417,–,1.34,1.7,2.85,2.53,2.26,0.602
TGTCAAAGTTCAAAGGTTACGTAAGTATCCACAC,–,5.25,2.03,–,–,8.17,5.91,8.13,0.119,7.49
TCTAGTCGGTCAAAGGTCACACACTCGAAATGCG,–,5.28,2.21,–,–,10.2,11.1,11.4,5.17,6.97
TCTTGTAGGTCAATAGAGGTTAAGAAAGTGCGCT,–,3.93,1.17,–,6.67,5.94,4.32,5.5,7.07,4.77

Sequence,PBM binding z-score [1],PBM binding z-score [2],PBM binding z-score [3],PBM binding z-score [4],PBM binding z-score [5],PBM binding z-score [6],PBM binding z-score [7],PBM binding z-score [8],PBM binding z-score [9],PBM binding z-score [10]
TTACCAAGGTGAAAGGTCGTTGCTGCACGCCTTG,3.07,0.401,-0.185,5.33,8.98,7.85,8.63,8.9,2.97,–
CAAACTAGGTCACGAGAGGTCAAAGTCGAATGAC,8.28,8.5,2.4,6.78,10.7,8.59,6.83,8.87,8.71,–
CCGAGTAGGTTACGAGGGGTCATTCAGTGCGAAT,–,6.16,–,–,4.13,4.4,1.73,3.54,4.41,4.94
CGTCAAAGTCCAAGGTAACGTAACAGAAAGCAGC,-0.0963,0.0661,-0.271,0.351,0.688,0.296,0.129,0.303,0.295,–
ATATGTAGGTTATCGGGTCATACAGTTTGCGCAT,–,1.45,1.35,–,7.64,6.2,4.38,5.61,7.63,3.18
CCTACTGGGTCAAAGGTCATTGATTCCAATGCTC,–,5.27,1.18,–,–,11.2,12.3,13,7.6,7.5
CGAACAAGGTCATCCAGGACAGTGAATACATTGA,5.83,1.43,1.27,5.9,6.4,6.17,2.72,5.1,4.74,–
CCTACTGGGCCATTCAGAGGTCAATGATCATATG,–,4.81,0.521,–,2.59,3.02,0.908,2.2,4.08,2.47
AAAACAGGGTCATCGTAGGCCAGAGTACGCACAG,6.26,0.569,1.32,6.26,7.65,6.86,4.1,5.89,4.38,–
CCAACTGGGCCAAAAAGGTCATTGATGCCGATAA,4.4,3.17,0.337,4.57,3.08,4.09,1.65,3.3,4.24,–
AGAATGGGGTTATACGTAGATCAGGGAAGAAAGT,2.95,0.583,2.07,5.16,3.69,4,1.39,3.03,4.84,–
CGAACTAGGTCATTGACAGGACAGTGGATAGTAA,2.74,0.471,0.232,4.75,7.3,6.07,3.68,5.3,8.44,–
CGAACGAGGTCATTGACAGGACAGTGAATAGTAA,6.11,1.41,1.44,–,6.82,6.46,3.58,6.21,5.35,–
CGAACAAGGTCACCAGGACAGTGAAGAGGTTGGA,5.26,0.443,0.736,6.12,7.8,7.38,3.87,6.13,5.38,–
CGAACTAGGTCATCCAGGACCGTGAATACATTGA,2.19,0.428,-0.349,4.4,7.13,6.1,3.53,5.78,8.24,–
GGAACGAGGTCAAGTTGATAGCAGAGTTTGATGG,6.21,2.03,2.13,–,7.7,6.96,4.31,6.52,6.19,–
ACTCGGTGGACAAAGGTCAGAGCTACGCCAGTGA,3.52,0.715,-0.512,4.25,6.18,6.42,5.2,6.63,0.195,–
CGAACTAGGTCTAAGGACAGTGAAAGGCGACGTA,-0.762,-0.416,-1.3,0.792,2.4,3.45,1.89,3.31,2.2,–
TTACCAAGGTCAAGGTCGTTGATCCCTCTGTAGA,5.51,3.05,1.11,5.9,6.32,6.38,3.44,5.46,3.67,–
CAAACTAGGTCAAGGTCTAAGTCGGTTTGTGCCA,2.44,0.318,0.246,4.92,8.27,7.05,5.25,6.46,8.12,–
CGAACGAGGTCATGAGTTGATAGCAAATGCCGAT,5.51,0.616,0.023,–,7.55,6.94,4.16,5.98,5.48,–
AGTCAAAGTTTATCTAGGTAACGTAAGATATGCT,0.263,0.141,-0.331,2.17,2.44,2.51,0.904,1.95,2.68,–
AGTCAAACTTCAGGACGAGGTAACGTAAAGCACG,-0.137,-0.0988,-0.504,0.0838,0.919,-0.132,0.281,-0.00758,-0.522,–
TCTCGGAGGACACCAAAGGTCAGAGCTCGACATC,4.25,3.82,-0.0325,3.65,2.04,3.71,2.56,3.22,1.47,–
CCAACTAGGTCAAAGGACAGTGAAAGGCGACGTA,2.56,0.453,0.227,5.08,9.64,8.24,6.76,8.84,7.57,–
CGTCAAAGATCAAGGTAACGTAACAGAAAGCAGC,-0.053,-0.313,-0.677,0.962,0.887,1.09,0.0515,0.332,0.519,–
CGAACTAGGTCACCCAGGACAGTGAATACATTGA,2.03,0.478,-0.274,–,8.33,6.66,4.23,6.12,8.48,–
